Records with an inconclusive call do not appear. Active and inactive are the calls of the source. How the source made its calls: active means hit-call score of the fitted dose curve at least 0.9, where 1 is the maximum; inconclusive means response in the unintended direction; inactive means score below 0.9.
How the values were obtained:
[1] = system: guinea pig Histamine Receptor (H2), gene 100729734; assay: NVS_GPCR_gH2: NovaScreen (NVS) G Protein-Coupled Receptor Assay for guinea pig Histamine Receptor (H2) (AID 2283342)
How it was run: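 Radioligand displacement on guinea pig striatal membranes, 1 h after dosing, filter-based scintillation counting; loss of signal versus DMSO. Single-point screen at 25 uM in duplicate, then concentration-response up to 50 uM.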

[2] = molecular target: Androgen Receptor/SRC-1 Co-activator, AR (gene 367) (UniProt P10275); assay: OT_AR_ARSRC1_0960: Odyssey Thera (OT) 16-hour HEK293T Protein-Complementation Assay for Androgen Receptor/SRC-1 Co-activator (AID 2283353);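 further: actives raise the signal above DMSO so potency reflects increased AR and SRC-1 complex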
Chain of Androgen Receptor/SRC-1 Co-activator, AR (gene 367) (P10275 whole entry, looked up, the tested form may be a part): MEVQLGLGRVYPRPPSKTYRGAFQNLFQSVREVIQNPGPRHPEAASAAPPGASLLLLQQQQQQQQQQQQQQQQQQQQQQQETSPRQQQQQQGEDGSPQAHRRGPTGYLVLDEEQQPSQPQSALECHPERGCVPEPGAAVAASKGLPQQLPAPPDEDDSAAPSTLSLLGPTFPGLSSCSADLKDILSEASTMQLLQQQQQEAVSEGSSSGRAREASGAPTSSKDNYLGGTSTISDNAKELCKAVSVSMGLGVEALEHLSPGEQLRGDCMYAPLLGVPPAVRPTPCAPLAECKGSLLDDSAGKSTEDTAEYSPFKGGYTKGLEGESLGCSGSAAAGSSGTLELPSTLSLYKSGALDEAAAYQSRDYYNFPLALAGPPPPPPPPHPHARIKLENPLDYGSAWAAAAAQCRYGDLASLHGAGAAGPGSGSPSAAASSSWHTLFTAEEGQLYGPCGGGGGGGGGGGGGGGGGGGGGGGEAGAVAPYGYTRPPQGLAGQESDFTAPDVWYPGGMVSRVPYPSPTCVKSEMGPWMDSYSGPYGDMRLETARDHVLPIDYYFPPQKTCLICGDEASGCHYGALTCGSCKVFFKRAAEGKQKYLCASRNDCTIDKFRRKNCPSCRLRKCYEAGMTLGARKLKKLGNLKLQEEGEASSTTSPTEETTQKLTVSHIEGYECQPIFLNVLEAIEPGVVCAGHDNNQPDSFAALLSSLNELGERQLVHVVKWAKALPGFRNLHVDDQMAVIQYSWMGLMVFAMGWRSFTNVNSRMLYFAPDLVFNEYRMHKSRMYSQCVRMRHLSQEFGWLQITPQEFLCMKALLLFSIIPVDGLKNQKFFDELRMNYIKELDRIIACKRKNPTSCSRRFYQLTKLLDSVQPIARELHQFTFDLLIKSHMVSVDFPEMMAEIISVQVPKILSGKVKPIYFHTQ
How it was run: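 HEK293T cells stably expressing AR and SRC-1 fused to split Venus YFP fragments via (Gly4Ser)2 linkers were dosed for 16 h. Nuclear/cytoplasmic fluorescence ratio at 488 nm, ≥400 cells per image, fitted for gain of signal versus DMSO.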

[3] = molecular target: Androgen Receptor/SRC-1 Co-activator, AR (gene 367) (UniProt P10275); assay: OT_AR_ARSRC1_0480: Odyssey Thera (OT) 8-hour HEK293T Protein-Complementation Assay for Androgen Receptor/SRC-1 Co-activator (AID 2283354);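 further: hits raise the complementation signal above DMSO so AC50 marks enhancers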
How it was run: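 HEK293T cells stably expressing AR and SRC-1 fused to split Venus YFP fragments via (Gly4Ser)2 linkers were read 8 h after compound dosing. Complementation was imaged at 488 and 635nm, and nuclear/cytoplasmic fluorescence ratio (488nm) was taken over ≥400 cells; gain-of-signal versus DMSO.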

[4] = molecular target: Estrogen receptor beta (Homo sapiens) (UniProt Q92731); assay: OT_ER_ERbERb_0480: Odyssey Thera (OT) 8-hour HEK293T Protein-Complementation Assay for Estrogen Receptor-beta/-beta Homodimer (AID 2283357);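 further: active means signal gain over DMSO baseline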
Chain of Estrogen receptor beta (Homo sapiens) (Q92731 whole entry, looked up, the tested form may be a part): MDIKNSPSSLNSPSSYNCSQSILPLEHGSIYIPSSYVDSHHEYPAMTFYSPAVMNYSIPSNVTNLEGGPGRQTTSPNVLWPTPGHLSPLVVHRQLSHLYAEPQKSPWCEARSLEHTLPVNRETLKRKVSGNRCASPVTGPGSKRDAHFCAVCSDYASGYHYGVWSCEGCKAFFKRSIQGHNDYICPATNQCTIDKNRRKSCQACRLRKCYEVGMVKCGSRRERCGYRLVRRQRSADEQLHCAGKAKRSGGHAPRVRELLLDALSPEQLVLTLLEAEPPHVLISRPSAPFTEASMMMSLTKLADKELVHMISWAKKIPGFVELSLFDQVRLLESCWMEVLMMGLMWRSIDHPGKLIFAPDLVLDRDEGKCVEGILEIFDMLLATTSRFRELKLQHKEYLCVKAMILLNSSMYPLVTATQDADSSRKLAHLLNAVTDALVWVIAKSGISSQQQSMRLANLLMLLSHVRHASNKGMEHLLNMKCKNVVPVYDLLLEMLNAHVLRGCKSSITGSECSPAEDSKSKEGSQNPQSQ
How it was run: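 Readout: increase in mean fluorescence intensity (nucleus for agonists; nucleus plus cytoplasm for antagonists) relative to DMSO, from a reporter-fragment complementation of human ER-beta LBD homodimer in HEK293T cells dosed 8 hours.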

[5] = molecular target: Estrogen receptor (Homo sapiens) (UniProt P03372); assay: OT_ER_ERaERa_1440: Odyssey Thera (OT) 24-hour HEK293T Protein-Complementation Assay for Estrogen Receptor-alpha/-alpha Homodimer (AID 2283349);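 further: hits raise fluorescence above DMSO for agonists and antagonists alike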
Chain of Estrogen receptor (Homo sapiens) (P03372 whole entry, looked up, the tested form may be a part): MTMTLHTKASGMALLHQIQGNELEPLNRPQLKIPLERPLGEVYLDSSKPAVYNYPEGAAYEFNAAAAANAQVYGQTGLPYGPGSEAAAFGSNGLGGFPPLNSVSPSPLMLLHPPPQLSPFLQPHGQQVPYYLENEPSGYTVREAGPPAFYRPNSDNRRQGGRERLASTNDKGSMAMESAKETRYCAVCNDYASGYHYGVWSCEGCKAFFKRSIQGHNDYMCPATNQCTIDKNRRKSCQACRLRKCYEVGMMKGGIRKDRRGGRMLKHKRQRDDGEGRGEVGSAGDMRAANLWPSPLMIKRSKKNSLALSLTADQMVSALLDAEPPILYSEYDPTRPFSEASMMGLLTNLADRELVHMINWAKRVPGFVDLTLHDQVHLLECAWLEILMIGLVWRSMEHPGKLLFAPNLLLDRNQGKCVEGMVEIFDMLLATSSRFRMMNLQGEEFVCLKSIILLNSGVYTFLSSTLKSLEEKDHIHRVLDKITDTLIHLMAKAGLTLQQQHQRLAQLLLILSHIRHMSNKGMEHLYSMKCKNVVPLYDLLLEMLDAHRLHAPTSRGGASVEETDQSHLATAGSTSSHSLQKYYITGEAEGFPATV
How it was run: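 Readout is the rise in mean fluorescence from reporter fragment complementation when ERα LBD (aa 310-547) units dimerize in HEK293T cells. Measured 24 h after dosing and analysed as increase over DMSO control.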

[6] = molecular target: T1, Estrogen receptor (Homo sapiens) + Estrogen receptor beta (Homo sapiens) (UniProt P03372+Q92731); assay: OT_ER_ERaERb_0480: Odyssey Thera (OT) 8-hour HEK293T Protein-Complementation Assay for Estrogen Receptor-alpha/-beta Heterodimer (AID 2283352)
T1 sequence (P03372 whole entry, looked up, the tested form may be a part): as above
T1 sequence (Q92731 whole entry, looked up, the tested form may be a part): as the sequence (Q92731 whole entry, looked up, the tested form may be a part) above
How it was run: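 HEK293T cells expressing ER-alpha/ER-beta LBD fusions to complementary reporter fragments were dosed with compound for 8 hours. Heterodimer formation was read as increased nuclear (agonist) or nuclear plus cytoplasmic (antagonist) mean fluorescence intensity versus DMSO vehicle.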

[7] = molecular target: T1, Estrogen receptor (Homo sapiens) + Estrogen receptor beta (Homo sapiens); assay: OT_ER_ERaERb_1440: Odyssey Thera (OT) 24-hour HEK293T Protein-Complementation Assay for Estrogen Receptor-alpha/-beta Homodimer (AID 2283356);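 further: heteromer of ER alpha and ER beta binding domains; hits raise reporter fluorescence and both agonists and antagonists give an increase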
How it was run: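 HEK293T cells stably expressing a PCA pair of ERα LBD (aa 310-547) and ERβ LBD (aa 263-489) were dosed for 24 h. Fluorescence intensity increase versus DMSO vehicle was fitted as gain-of-signal.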

[8] = molecular target: Estrogen receptor (Homo sapiens) (UniProt P03372); assay: OT_ER_ERaERa_0480: Odyssey Thera (OT) 8-hour HEK293T Protein-Complementation Assay for Estrogen Receptor-alpha/-alpha Homodimer (AID 2283351);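 further: rise in fluorescence from reassembled reporter fragments on ERα LBD homodimer in nucleus or whole cell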
How it was run: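 HEK293T cells stably expressing the human ERα ligand-binding domain (aa 310-547) as a homodimer PCA were dosed with compound for 8 h. Gain of fluorescence intensity versus DMSO vehicle was read by laser scanning cytometry.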

[9] = molecular target: chimpanzee Androgen Receptor (AR), AR (gene 747460) (UniProt O97775); assay: NVS_NR_cAR: NovaScreen (NVS) Nuclear Receptor Binding Assay for chimpanzee Androgen Receptor (AR) (AID 2283346);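 further: radioligand displacement from AR measured by scintillation counting in a cell-free assay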
Chain of chimpanzee Androgen Receptor (AR), AR (gene 747460) (O97775 whole entry, looked up): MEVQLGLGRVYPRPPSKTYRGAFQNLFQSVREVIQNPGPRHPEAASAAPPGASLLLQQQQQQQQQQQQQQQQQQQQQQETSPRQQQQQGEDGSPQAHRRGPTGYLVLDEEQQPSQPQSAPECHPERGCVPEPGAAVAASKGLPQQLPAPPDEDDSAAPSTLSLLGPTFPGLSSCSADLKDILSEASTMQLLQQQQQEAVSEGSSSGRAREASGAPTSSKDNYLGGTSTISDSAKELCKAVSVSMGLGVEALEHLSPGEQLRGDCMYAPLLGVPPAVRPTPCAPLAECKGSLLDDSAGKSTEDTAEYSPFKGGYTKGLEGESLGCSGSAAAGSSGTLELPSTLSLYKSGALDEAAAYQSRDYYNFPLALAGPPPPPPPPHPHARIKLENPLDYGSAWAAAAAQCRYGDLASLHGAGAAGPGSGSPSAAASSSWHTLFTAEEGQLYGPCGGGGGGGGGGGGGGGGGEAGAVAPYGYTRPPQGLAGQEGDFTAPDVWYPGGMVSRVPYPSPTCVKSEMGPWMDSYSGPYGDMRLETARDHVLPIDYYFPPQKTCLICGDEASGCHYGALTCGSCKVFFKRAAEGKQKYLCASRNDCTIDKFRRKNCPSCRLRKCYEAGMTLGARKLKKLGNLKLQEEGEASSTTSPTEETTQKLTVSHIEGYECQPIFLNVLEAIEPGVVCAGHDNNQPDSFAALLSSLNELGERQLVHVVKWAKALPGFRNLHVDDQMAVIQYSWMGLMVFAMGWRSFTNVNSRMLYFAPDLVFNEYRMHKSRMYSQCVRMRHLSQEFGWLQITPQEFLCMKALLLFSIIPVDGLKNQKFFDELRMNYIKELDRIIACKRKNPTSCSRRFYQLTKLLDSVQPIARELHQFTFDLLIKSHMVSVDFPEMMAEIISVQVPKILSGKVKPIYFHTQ
How it was run: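 Cell-free radioligand displacement using receptor protein extracted from Sf9/Sf21 cells; bound radioligand measured by scintillation counting 72 hours after chemical dosing. Loss of signal versus DMSO baseline indicates binding; primary screen single-concentration in duplicate at 25 uM, actives followed in concentration series.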

PGR (gene 5241) = PGR (gene 5241) (UniProt P06401); assay: NVS_NR_hPR: NovaScreen (NVS) Nuclear Receptor Binding Assay for human Progestron Receptor (PR) (AID 2283360)
Chain of PGR (gene 5241) (P06401 whole entry, looked up): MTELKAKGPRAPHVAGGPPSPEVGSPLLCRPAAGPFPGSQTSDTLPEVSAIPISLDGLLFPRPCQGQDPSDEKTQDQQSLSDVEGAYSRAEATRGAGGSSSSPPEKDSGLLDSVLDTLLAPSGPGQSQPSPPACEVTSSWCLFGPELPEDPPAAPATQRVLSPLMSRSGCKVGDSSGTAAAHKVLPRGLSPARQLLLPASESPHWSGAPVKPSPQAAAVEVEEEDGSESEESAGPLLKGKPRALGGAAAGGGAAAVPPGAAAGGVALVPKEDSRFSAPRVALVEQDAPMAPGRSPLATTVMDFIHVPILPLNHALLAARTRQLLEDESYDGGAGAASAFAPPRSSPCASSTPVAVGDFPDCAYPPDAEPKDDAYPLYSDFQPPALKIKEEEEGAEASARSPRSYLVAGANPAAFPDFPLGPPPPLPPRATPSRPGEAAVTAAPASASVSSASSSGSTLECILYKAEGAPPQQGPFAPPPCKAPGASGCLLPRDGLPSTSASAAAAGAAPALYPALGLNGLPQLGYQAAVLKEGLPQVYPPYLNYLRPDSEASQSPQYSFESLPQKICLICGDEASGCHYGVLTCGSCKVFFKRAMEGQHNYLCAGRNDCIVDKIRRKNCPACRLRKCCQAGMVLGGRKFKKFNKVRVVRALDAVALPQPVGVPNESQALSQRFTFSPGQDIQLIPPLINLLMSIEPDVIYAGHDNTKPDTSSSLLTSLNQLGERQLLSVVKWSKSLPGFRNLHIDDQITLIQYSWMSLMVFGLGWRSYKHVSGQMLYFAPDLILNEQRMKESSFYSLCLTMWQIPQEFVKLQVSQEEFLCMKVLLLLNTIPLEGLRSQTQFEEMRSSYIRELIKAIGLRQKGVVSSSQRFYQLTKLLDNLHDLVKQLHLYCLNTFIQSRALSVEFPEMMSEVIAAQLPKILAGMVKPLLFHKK
How it was run: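 Radioligand competition binding on receptor extracted from T47D cells, read by scintillation counting 18 h after dosing. Loss of signal versus DMSO; primary screen in duplicate at 25 uM, actives followed in concentration series.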

[10] = molecular target: human Peroxisome Proliferator-activated Receptor alpha (PPARa), PPARA (gene 5465) (UniProt Q07869); assay: NVS_NR_hPPARa: NovaScreen (NVS) Nuclear Receptor Binding Assay for human Peroxisome Proliferator-activated Receptor alpha (PPARa) (AID 2283359);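 further: activity means loss of TR-FRET signal versus DMSO baseline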
Chain of human Peroxisome Proliferator-activated Receptor alpha (PPARa), PPARA (gene 5465) (Q07869 whole entry, looked up): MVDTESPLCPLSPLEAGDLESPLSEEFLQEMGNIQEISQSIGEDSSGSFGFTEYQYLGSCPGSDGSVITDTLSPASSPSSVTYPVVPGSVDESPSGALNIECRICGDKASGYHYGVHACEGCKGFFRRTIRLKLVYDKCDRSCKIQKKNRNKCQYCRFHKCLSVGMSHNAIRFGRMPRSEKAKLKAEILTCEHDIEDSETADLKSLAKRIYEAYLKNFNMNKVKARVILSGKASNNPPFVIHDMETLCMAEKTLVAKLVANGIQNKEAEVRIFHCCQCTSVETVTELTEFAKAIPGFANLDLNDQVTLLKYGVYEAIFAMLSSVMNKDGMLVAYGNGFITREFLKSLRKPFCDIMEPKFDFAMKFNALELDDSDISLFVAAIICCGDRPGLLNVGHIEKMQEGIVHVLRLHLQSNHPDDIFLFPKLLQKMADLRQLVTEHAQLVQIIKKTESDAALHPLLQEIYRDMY
How it was run: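 Cell-free binding assay with extracted human protein, read by TR-FRET 1 h after chemical dosing. Loss of signal relative to DMSO baseline indicates binding. Primary screen used duplicate single concentration (25 uM); actives followed up in concentration series.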

[11] = molecular target: Retinoic acid receptor alpha (Homo sapiens) (UniProt P10276); assay: NVS_NR_hRARa_Agonist: NovaScreen (NVS) Nuclear Receptor Binding Assay for human Retinoic Acid Alpha Receptor Agonism (RAR) (AID 2283361)
Chain of Retinoic acid receptor alpha (Homo sapiens) (P10276 whole entry, looked up): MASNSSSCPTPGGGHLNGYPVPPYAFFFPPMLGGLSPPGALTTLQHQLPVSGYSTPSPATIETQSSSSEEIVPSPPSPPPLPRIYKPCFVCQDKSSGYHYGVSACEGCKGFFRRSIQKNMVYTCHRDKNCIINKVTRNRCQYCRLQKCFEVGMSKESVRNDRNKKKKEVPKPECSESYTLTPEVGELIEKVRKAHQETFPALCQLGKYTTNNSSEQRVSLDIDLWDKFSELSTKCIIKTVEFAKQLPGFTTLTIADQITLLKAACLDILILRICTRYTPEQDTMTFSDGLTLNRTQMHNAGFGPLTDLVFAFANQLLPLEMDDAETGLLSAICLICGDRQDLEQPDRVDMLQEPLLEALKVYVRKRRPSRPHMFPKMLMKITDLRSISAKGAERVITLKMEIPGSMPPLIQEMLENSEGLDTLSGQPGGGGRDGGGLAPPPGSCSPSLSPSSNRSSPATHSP
How it was run: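 Cell-free TR-FRET binding read-out with extracted human RARα protein, read 2 h after compound addition. Gain of signal scored against DMSO baseline. Primary screen at a single 25 uM in duplicate; actives then retested in concentration series.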

[12] = molecular target: Estrogen receptor (Homo sapiens) (UniProt P03372); assay: NVS_NR_hER: NovaScreen (NVS) Nuclear Receptor Binding Assay for human Estrogen Receptor (ER) (AID 2283348)
How it was run: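 Cell-free radioligand binding with protein extracted from MCF7 cells; scintillation counting 18 hours after dosing. Loss of signal versus DMSO baseline read as displacement; primary single-concentration screen at 25 uM in duplicate, actives retested in concentration series.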

Measured: AC50

CCCN(C1CCN(C(=O)C2CCNCC2)CC1)[C@@H]1CCc2ccc(OC)cc2C1
active: [1] 16.9 µM
inactive: [2] | [3] | [4]

CCNc1ccccc1
inactive: [2] | [3] | [4]

CCCC(=O)OCC
inactive: [5] | [6] | [7] | [4]

CC(C)CCO
inactive: [5] | [8] | [6] | [7] | [4]

O=C(O)c1cc(N=Nc2ccc(S(=O)(=O)Nc3ccccn3)cc2)ccc1O
active: [9] 5.35 µM | PGR (gene 5241) 36.5 µM
inactive: [4]

Cc1ccc(S(=O)(=O)O)cc1C
inactive: [5] | [8] | PGR (gene 5241)

CCCCCCc1ccc(O)cc1O
inactive: [9] | [10]
active: [2] 92.3 µM | [3] 77.9 µM

Nc1nc2ncc(CNc3ccc(C(=O)N[C@@H](CCC(=O)O)C(=O)O)cc3)nc2c(=O)[nH]1
inactive: [9] | [2] | [3] | [4]
active: [11] 15.8 µM

O=C(O)c1cccc(N(Cc2cccnc2)c2ccc(OC(F)F)c(OC(F)F)c2)c1
inactive: [3] | [4]
active: [9] 2.81 µM | [2] 37.1 µM | PGR (gene 5241) 4.96 µM

O=C(OC[C@H]1O[C@@H](OC(=O)c2cc(O)c(O)c(OC(=O)c3cc(O)c(O)c(O)c3)c2)[C@H](OC(=O)c2cc(O)c(O)c(OC(=O)c3cc(O)c(O)c(O)c3)c2)[C@@H](OC(=O)c2cc(O)c(O)c(OC(=O)c3cc(O)c(O)c(O)c3)c2)[C@@H]1OC(=O)c1cc(O)c(O)c(OC(=O)c2cc(O)c(O)c(O)c2)c1)c1cc(O)c(O)c(OC(=O)c2cc(O)c(O)c(O)c2)c1
active: [9] 0.472 µM | PGR (gene 5241) 6.13 µM

CC(C)=CCCC(C)=CC=O
inactive: [12] | [5] | [8] | [6] | [7] | [4] | [10]

COC(=O)c1ccccc1O
inactive: [5] | [6] | [7] | [4]

C=CC(=C)CCC=C(C)C
inactive: [5] | [8] | [6] | [7] | [4]

O=c1n(CC2CO2)c(=O)n(CC2CO2)c(=O)n1CC1CO1 (centres undefined)
inactive: [5] | [8] | [6] | [7] | [4]

CCCCCCCCO
inactive: [5] | [8] | [6] | [7] | [4]

Reference: PubChem BioAssay (EPA / NIEHS)
